Among the data in PubChem BioAssay AID628 (Vanderbilt High Throughput Screening Facility, 2007) are B-score values, retold here.

The structures appear in SMILES notation. Out of some 64,000 compounds screened, about 2,200 (3.4%) were called active.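 The calls were made as follows: active = calcium fluorescence response, raw or row-and-column corrected B-score, differing from the plate sample mean either way at a set confidence level, mostly lower; inactive = the rest.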 The list comes from a sample in which actives are over-represented; it also holds similar structures and randomly drawn compounds.

The target of the assay is Muscarinic acetylcholine receptor M1 (Rattus norvegicus) (UniProt P08482). The assay can be described thus: blocks the rat M1 muscarinic receptor response to acetylcholine (AID 628). The note with it: CHO-M1 cells, Fluo-4 calcium, ACh EC80 antagonist mode; at 10 µM; active compounds read low.
Muscarinic acetylcholine receptor M1 (Rattus norvegicus), sequence (P08482 whole entry, looked up): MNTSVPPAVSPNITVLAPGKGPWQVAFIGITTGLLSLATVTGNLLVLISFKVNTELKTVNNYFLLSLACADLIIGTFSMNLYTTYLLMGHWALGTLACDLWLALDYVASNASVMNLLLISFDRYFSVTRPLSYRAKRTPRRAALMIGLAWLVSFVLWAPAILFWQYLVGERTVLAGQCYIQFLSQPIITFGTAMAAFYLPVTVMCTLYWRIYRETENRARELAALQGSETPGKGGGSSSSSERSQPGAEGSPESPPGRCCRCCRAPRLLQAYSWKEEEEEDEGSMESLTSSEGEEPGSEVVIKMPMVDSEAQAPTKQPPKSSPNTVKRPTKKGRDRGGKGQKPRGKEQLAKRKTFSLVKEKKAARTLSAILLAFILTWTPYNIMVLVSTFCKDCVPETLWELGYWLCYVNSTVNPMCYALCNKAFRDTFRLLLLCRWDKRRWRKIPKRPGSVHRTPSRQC
As for `Clc1ccc(Nc2nc(-c3cccs3)cs2)nc1`, the B-score was -1.85 (inactive).
As to `FC(F)(F)c1cccc(Nc2ncnc3ccccc23)c1`, the B-score is 0.376 (inactive).
For the compound `N#CCCN1CCN(S(=O)(=O)c2ccc(S(=O)(=O)N3CCCC3)cc2)CC1`, the B-score was -0.0175 (inactive).
As to `CCOC(=O)c1c(-c2ccc(C)cc2C)csc1NC(=O)CSc1nnnn1C`, the B-score is -1.47 (active).
In the case of `O=C(c1ccccc1)N1CCN(C(=O)N2CCCCC2)CC1`, the B-score was -0.168 (inactive).
On to `COc1ccc(-c2c(C)nn3c(N4CCC(C(=O)N5CCCCC5)CC4)cc(C)nc23)cc1OC`, for which the B-score was -0.265 (inactive).
Then `CC(C)Oc1ccc(C(=O)Nc2cc(=O)n(C)c(=O)n2C)cc1`, with -0.0919 (inactive); and `CCOC(=O)C1CCCN(C(=O)C2CCN(c3nnc(-n4cccc4)s3)CC2)C1` (stereo unspecified), with -0.147 (inactive).
`O=C(CCN1C(=O)c2ccccc2C1=O)Nc1ccncc1`: the B-score is -0.0156 (inactive).
With `N#CNC1=NCN(CCc2ccccc2)CN1`, the B-score is -0.391 (inactive).
Consider `C=CCNC(=O)c1cc(-c2ccccc2O)on1`, for which the B-score is -0.349 (inactive).
For the compound `Cc1ccc(NC(=O)N2CCC(C(=O)NCc3ccc(F)cc3)CC2)cc1`, the B-score was 0.137 (inactive).
With `COC(=O)c1sc(=S)n(-c2ccccc2)c1N`, the B-score is 0.339 (inactive).
For `O=C(NCCc1ccc2c(c1)OCCO2)c1cc2ccccc2o1`, the B-score was -3.3 (active).
In the case of `CC(=C1C(=O)c2ccccc2C1=O)N1CCN(c2ccccn2)CC1`, the B-score was 0.0748 (inactive).
On to `CN(CCCC(=O)Nc1nccs1)S(=O)(=O)c1ccc(Cl)cc1`, for which the B-score was 0.248 (inactive).
As to `Cc1coc2c(O)cc3c(c12)OC1(N2CCCCC2)C(=O)NCCCC31` (stereo unspecified), the B-score is 0.313 (inactive).
Consider `CCOC(=O)c1c(NC(=O)CSc2nnc(C)c(=O)[nH]2)sc2c1CCC2`, for which the B-score is 0.293 (inactive).
Then `Cn1c(=O)[nH]c(=O)c2c1nc(N1CCN(CCO)CC1)n2CCSc1nc2ccccc2s1`, with -0.514 (inactive); and `CCOC(=O)c1[nH]c2ccc(OC)cc2c1NC(=O)CCN1CCN(Cc2ccccc2)CC1`, with -4.59 (active).
Regarding `Cc1ccc2oc(=O)c3cnn(CC(=O)N4CCN(c5ccccn5)CC4)c3c2c1`, the B-score was 0.00225 (inactive).
Consider `Cc1ccc(C(=O)NC2CCN(C(=O)N3CCOCC3)CC2)cc1`, for which the B-score was -0.472 (inactive).
With `CC(=O)N1C(=O)C2(Nc3ccccc3N2)c2ccccc21`, the B-score is -0.00551 (inactive).
For `CC(=O)c1c(N)n(C)c(=O)n(C)c1=O`, the B-score was 0.343 (inactive).
Then `CC12CN(Cc3ccccc3)CC(C)(CN(Cc3ccccc3)C1)C2=NO`, with -8.41 (active).
Take `CCOC(=O)c1c(NC(=O)CSc2nnc(CN3CCOCC3)n2C)sc2c1CCCC2`: the B-score was -2.5 (active).
As for `CSCCC(NC(N)=O)C(=O)N(C)CC(=O)Nc1ccc(C)cc1` (stereo unspecified), the B-score was -0.414 (inactive).
As for `CC(NC(=O)Nc1ccccc1)c1ccccc1` (stereo unspecified), the figure is 0.2 (inactive); as for `O=C(Oc1cccnc1)c1cc2ccccc2oc1=O`, -1.49 (inactive).
Regarding `CCSc1nc(=S)n(CC)c(C)c1C(C)=O`, the B-score was -0.669 (inactive).
Then `CCOC(=O)N1CCC(NC(=O)CCc2cn(C)c3ccccc23)CC1`, with 0.483 (inactive).
As for `Cc1ccccc1OCC(=O)Nc1ccc(N2CCN(C(=O)C(C)C)CC2)c(Cl)c1`, the B-score was -1.61 (inactive).
As for `COc1cc(-c2noc(C3CCCN(S(=O)(=O)c4cccc(Cl)c4)C3)n2)cc(OC)c1OC` (stereo unspecified), the figure is 0.77 (inactive); as for `c1ccc(-c2cc(-c3nnc4sc(-c5ccccn5)nn34)[nH]n2)cc1`, -2.66 (active); as for `COC(=O)c1cc(NC2c3ccccc3C(=O)N2c2ccc(Cl)cn2)cc(C(=O)OC)c1` (stereo unspecified), 0.743 (inactive).
On to `CCOC(=O)c1ccc(N2C(=O)CC(N3CCC(C(=O)OCC)CC3)C2=O)cc1` (stereo unspecified), for which the B-score was -0.522 (inactive).
On to `CCCc1nnc(NC(=O)CN2C(=O)c3ccccc3S2(=O)=O)s1`, for which the B-score is -0.485 (inactive).
Turning to `c1ccc2c(c1)OCC(CNc1ncnc3nc[nH]c13)O2` (stereo unspecified), the B-score is -5.49 (active).
As for `CC1CN(Cc2nc3c(c(=O)n(C)c(=O)n3C)n2Cc2cccc(Cl)c2)CC(C)O1` (stereo unspecified), the B-score was 1.23 (inactive).
Regarding `Cc1c(C(=O)Nc2ccccc2Cl)oc2ccc(S(=O)(=O)N3CCC4(CC3)OCCO4)cc12`, the B-score was 2.7 (active).
On to `Cn1nc(-c2ccc(Cl)cc2)c2cc(C(=O)NCc3ccco3)sc21`, for which the B-score was 0.443 (inactive).
For `COCc1[nH]nc2c1C(C1C=CCCC1)C(C#N)=C(N)O2` (stereo unspecified), the B-score is 0.327 (inactive).
`CCOc1ccc(CN(Cc2ccco2)C(c2cccs2)c2nnnn2C(C)(C)C)cc1` (stereo unspecified): the B-score is -0.0188 (inactive).
Regarding `CCOC(=O)CNC(=O)CSc1nnnn1-c1cc(C)ccc1C`, the B-score is 0.408 (inactive).
For `COC(=O)c1sc(NC(=O)c2ccc(OC)cc2OC)nc1C`, the B-score was 0.124 (inactive).
For the compound `COc1cccc2sc(Nc3nc(C)c(C(C)=O)s3)nc12`, the B-score is -5.09 (active).
For the compound `Cn1c(=O)c2c(nc(Br)n2CCSc2nc3ccccc3o2)n(C)c1=O`, the B-score was 0.536 (inactive).
With `COCCCNC(=O)Cn1cc(C(=O)C2CC2)c2ccccc21`, the B-score is 1.18 (inactive).
Turning to `Cc1ccccc1N1C(=O)C2ON(c3ccccc3)C(c3ccncc3)C2C1=O` (stereo unspecified), the B-score was -0.292 (inactive).
Consider `CCCC(=O)Nc1ccccc1N1CCN(C(=O)c2ccccc2)CC1`, for which the B-score was 0.0711 (inactive).
On to `CCOC(=O)CCc1c(C)c(C#N)c2[nH]c3ccccc3n2c1=O`, for which the B-score was -0.0991 (inactive).
On to `O=C(C(NS(=O)(=O)c1cccc2nsnc12)c1ccccc1)N1CCN(c2ccccn2)CC1` (stereo unspecified), for which the B-score is -4.43 (active).
In the case of `COc1ccccc1-c1cc(C(=O)NCCCn2ccnc2)no1`, the B-score was -0.17 (inactive).
In the case of `O=C(CN1CCN(C2CCCCC2)CC1)Nc1ccccc1N1CCCCC1`, the B-score was -0.00297 (inactive).
For `Cn1cc(S(=O)(=O)N2CCC(Cc3ccccc3)CC2)c(=O)n(C)c1=O`, the B-score was 1.21 (inactive).
With `CCCCNC(=O)CSc1nnc(-c2ccco2)n1C`, the B-score is -0.326 (inactive).
For `CCC/C(O)=C1\C(=O)CC(C)(C)CC1=Nc1ccccc1OC`, the B-score is -1.93 (active).
In the case of `N#CCCN1CCN(S(=O)(=O)c2ccc(S(=O)(=O)NC3CC3)cc2)CC1`, the B-score was -0.837 (inactive).
`CCC(C)(NC(=O)c1ccccn1)C(=O)NC1CCCCC1` (stereo unspecified): the B-score is -3.41 (active).
As for `CCOc1ccccc1C1C(C(=O)OC)=CN(C)C=C1C(=O)OC`, the figure is 0.428 (inactive).
In the case of `CC1CCC(NS(=O)(=O)c2ccc3c(c2)n(C)c(=O)c(=O)n3C)CC1` (stereo unspecified), the B-score was -0.853 (inactive).
